Laboratory results taken from PubChem BioAssay (Tox21).
Values joined by “and” are separate entries in the source; they are usually repeats but may differ in a detail not shown here. Equal entries are not always repeated. Inconclusive results are not listed. Active and inactive are the calls of the source. The call rests on the fitted dose curve; in most records, active means well fitted cell-killing curve with a large enough effect in the repeat runs; inconclusive means weak or mixed curves, or effect the other way; inactive means flat fitted curve, though single readings scatter.

Assay: qHTS assay to identify small molecule agonists of the constitutive androstane receptor (CAR) signaling pathway - cell viability counter screen (AID 1224836); further: nearly all actives have a fitted effect of over 45% in size
Details: HepG2-CYP2B6-hCAR viability, CellTiter-Fluor, 23 h, PK11195 added to every well; series mostly up to 92.4 µM; viability change, negative = cytotoxic: at the top concentration
Outline: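 Double-stable HepG2 hepatoma cells (hCAR plus CYP2B6-2.2kb) are treated for 23 h at 37 C with test compounds in 15-point concentration series. PK11195 at 0.75 uM final is co-added. Cell viability is quantified by CellTiter-Fluor.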
On the % scale 0 is the no-effect control and ±100 the full control effect; potency means the concentration at half of the fitted maximal effect.

Row | SMILES | viability change, negative = cytotoxic | Potency
1 | Cc1cccc(Cc2cnc[nH]2)c1C | -0.723% [at 42.5 µM] (inactive) | 
2 | CN(C)C(=S)SSC(=S)N(C)C |  | 339 nM (active) and 486 nM (active) and 531 nM (active)
3 | c1csc(-c2ccc(-c3cccs3)s2)c1 | -22.7% (inactive) | 
4 | COP(=S)(NC(C)C)Oc1ccc(C)cc1[N+](=O)[O-] (stereo unspecified) | -16.1% (inactive) | 
5 | CCC1(CC)C(=O)N=C(O)NC1=O | 3.15% (inactive) | 
6 | CC(=O)C(Cl)C(=O)N(C)C (stereo unspecified) | -8.61% (inactive) | 
7 | CCOC(=O)CCN(SN(C)C(=O)Oc1cccc2c1OC(C)(C)C2)C(C)C | 3.42% (inactive) | 
8 | COc1nc(C)nc(NC(=O)NS(=O)(=O)c2ccccc2Cl)n1 | -0.76% (inactive) | 
9 | c1ccc2nc(N3CCNCC3)ccc2c1 | -26% [at 42.5 µM] (inactive) | 
10 | CCCCC(CC)COC(=O)OOC(C)(C)C (stereo unspecified) | -2.35% (inactive) | 
11 | CCOP(=S)(OCC)Oc1cc(C)nc(N(CC)CC)n1 | 6.4% (inactive) | 
12 | CC1CCCC1 | -1.64% (inactive) | 
13 | COc1ccc2c(c1OC)C(=O)O[C@@H]2[C@H]1c2cc3c(cc2CCN1C)OCO3 |  | 7.62 µM (active)
14 | CN/C(=N\[N+](=O)[O-])NCc1cnc(Cl)s1 | 3.31% (inactive) | 
15 | CCOP(=O)(Sc1ccccc1)Sc1ccccc1 | 0.119% (inactive) | 
16 | CCOC(=O)Cc1ccccc1 | 6.86% (inactive) | 
17 | CNC(=O)Oc1cc(C)cc(C(C)C)c1 | -0.361% (inactive) | 
18 | O=c1c2ccccc2c(=O)c2c1cc(Cl)c1[nH]c3c([nH]c12)c(Cl)cc1c(=O)c2ccccc2c(=O)c13 | 1.58% (inactive) | 
19 | CCOP(=S)(OCC)SC(CCl)N1C(=O)c2ccccc2C1=O (stereo unspecified) | -3.75% (inactive) | 
20 | ClC1=C(Cl)[C@]2(Cl)[C@H]3[C@H]([C@@H]4C=C[C@H]3C4)[C@@]1(Cl)C2(Cl)Cl |  | inactive
21 | [O]=[Cr][O][Cr]=[O] | 1.52% (inactive) | 
